Shiga toxin inh: A qHTS for Small Molecule Inhibitors of Shiga Toxin; Vero cells, Shiga toxin protein synthesis inhibition reporter; inhibition, % at 38.7 µM; 290,000 tested, 9.2% active; in the data active = inhibition mostly above about 28%, no sharp cut-off; inactive = mostly below about 43%; also: 0% is about no effect
Cycloheximide cs: Cycloheximide Counterscreen for Small Molecule Inhibitors of Shiga Toxin | cell reporter, cycloheximide protein synthesis inhibition counterscreen | max response, % | 300,000 tested, 12% active | AID 2314, 2010; in the data active = max response mostly above about 13%, no sharp cut-off; inactive = mostly below about 14%; also: read at 38.3 µM for the half of the compounds with a filed dose; 0% is about no effect
LASV entry inh: qHTS for Inhibitors of binding or entry into cells for Lassa Virus; Lassa virus pseudotype entry inhibition, cell reporter; Potency, µM (doses to about 37.9 µM), for inactives: top-dose activity change, negative = inhibition, usual class: inhibitors; 300,000 tested, 1.2% active; AID 540256, 2011; calls by dose curve; tested in HEK293 cells; also: potency is read from the fitted curve at half-maximal effect; % is scaled to controls: 0 for no effect and ±100 for the full control effect; nearly all actives have a fitted effect of over 50% in size
Marburg entry inh: qHTS for inhibitors of binding or entry into cells for Marburg Virus; Marburg virus pseudotyped entry inhibition, cell reporter; AID 540276, 2011; 300,000 tested, 1.8% active; Potency, µM (titrated, usually from 37.8 µM), without a hit: at the highest dose activity change, negative = inhibition, usual class: inhibitors; calls by dose curve; tested in HEK293 cells; also: potency is read from the fitted curve at half-maximal effect; % is scaled to controls: 0 for no effect and ±100 for the full control effect
AMA1 RON2 block: qHTS for Inhibitors of AMA1-RON; Towards Development of Antimalarial Drug Lead: Primary Screen; AlphaScreen AMA1-biotinylated RON2 peptide binding; Potency, µM (series often up to 58.2 µM), inactives show top-dose activity change, negative = inhibition, most hits filed as inhibitors; 360,000 tested, 0.2% active; AID 720542, 2013; active = well fitted inhibition curve with a large enough effect; inconclusive = small, poorly fitted or top-dose-only effect; inactive = no such curve, though single readings can be large or run the other way;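 also: potency is read from the fitted curve at half-maximal effect; 0% = vehicle wells and -100% = peptide control; nearly all actives have a fitted effect of over 45% in size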
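AMA1 (3D7) with his tag at 25 nM final met compounds first, then biotinylated RON2 peptide at 25 nM; detection used donor plus acceptor beads, 10 µg/mL apiece, read by AlphaScreen after 30 min at room temperature.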
An asterisk follows results filed as active; ? = inconclusive; nt = no result shown; [ ] = dose if it differs, or a comment. The sample as a whole holds a higher share of hits than the screen did.

SMILES | Shiga toxin inh | Cycloheximide cs | LASV entry inh | Marburg entry inh | AMA1 RON2 block
O=C(c1ccc(S(=O)(=O)N2CCOCC2)cc1)N1CCCc2ccccc21 | 15 | 22* | -19% | -2% | 12%
CC(=O)c1cccc(NC(=O)CSc2nnnn2C2CCCC2)c1 | 15 | -1 | -5%[46.1 µM] | 6%[46.1 µM] | 6%
CC(C)Sc1nnc(Nc2ccccc2)s1 | 143* | 37* | 1% | ? | -2%
O=C(c1ccc(C(=O)N2CCOCC2)nc1)N1CCOCC1 | 10 | -3 | 4% | -4% | 6%
COc1ccc(OC)c(CNC(=O)CCCn2nc(C)c3c(C)n(-c4ccc(C)cc4)nc3c2=O)c1 | nt | nt | -18%[46.1 µM] | nt | nt
COc1ccc(C(=O)c2sc(Nc3cccc(OC)c3)c(C(=O)Nc3cccc(C)c3C)c2N)cc1 | -14 | 1 | ? | 21µM* | 67%
CC1CCN(S(=O)(=O)c2ccc3c(c2)CCN3C(=O)Nc2ccccc2Br)CC1 | nt | nt | -16%[46.1 µM] | 5%[46.1 µM] | nt
COc1cc(-c2cc(OC)c3c(C)oc(C)c3c(=O)c2)ccc1OC(=O)c1cccc(Cl)c1 | nt | nt | 3%[46.1 µM] | 0%[46.1 µM] | nt
CCOC(=O)c1ccc(NC(=O)CSc2nc3ncccc3[nH]2)cc1 | 16* | 23* | 11% | -3% | 1%
CN(Cc1ccccc1)C(=O)c1ccc2c(c1)OCCO2 | 15 | 11 | 17% | 4% | 5%
CCOC(=O)c1c(C)[nH]c(C)c1C(=O)COC(=O)c1cccs1 | nt | nt | -2% | 9% | 13%
COc1cccc(NC(=O)c2ccc(NCCCN3CCC(C)CC3)c([N+](=O)[O-])c2)c1 | -10 | -4 | -15%[46.1 µM] | 4µM* | -14%
COc1ccc(Cl)cc1NC(=O)CN1C(=O)C(=O)N(C2CCCC2)C1=O | nt | nt | nt | nt | -2%
N/C(=N\OC(=O)c1cccc(Cn2cc(C(F)(F)F)ccc2=O)c1)c1ccccc1 | 41* | 32* | nt | nt | 1%
CC(=C/c1ccccc1)/C=N/NC(=O)c1cccs1 | 78* | 36* | ? | ? | -13%
Cc1ccccc1NC(=O)COc1coc(CN2CCN(c3ccccc3)CC2)cc1=O | nt | nt | -7% | -18% | -9%
Cc1cnc(C(=O)OCC(=O)Nc2sc3c(c2C#N)CCC3)cn1 | nt | nt | -25% | -16% | -21%
COC(=O)Cn1nnc(N2CCOCC2)n1 | -9 | 40* | -3% | 9%[46.1 µM] | 6%
O=C(/C=C/c1c(F)cccc1Cl)Nc1cccnc1 | nt | 39* | nt | nt | -1%
C/C(CC(=O)Nc1cccc(Cl)c1Cl)=N\NC(=O)c1ccccc1C | 18 | 11* | 3% | ? | 71%
Cc1cc(SCc2ccc(Br)cc2)nc(=O)[nH]1 | 19 | 40* | nt | nt | 16%
CSc1ccc(/C=N/N2CCN(Cc3ccc(Cl)cc3)CC2)cc1 | -9 | -1 | 24%[46.1 µM] | 2%[46.1 µM] | 0%
C/C(=N\NC(=O)c1ccc(O)cc1)c1cccc(NC(=O)c2ccc(Cl)cc2)c1 | nt | nt | ? | ? | 33%
Cc1cccc(Cn2c(COc3ccccc3)nc3ccccc32)c1 | nt | nt | -1%[46.1 µM] | ? | nt
Cc1cc(Cl)ccc1OCC(=O)Nc1cccnc1 | 61* | 38* | 7% | ? | -8%
SMILES | Shiga toxin inh | Cycloheximide cs | LASV entry inh | Marburg entry inh | AMA1 RON2 block
CC(NC(=O)c1ccc([N+](=O)[O-])o1)C12CC3CC(CC(C3)C1)C2 (stereo not given) | 45* | 35* | -2% | -17%[46.1 µM] | -10%
O=C1OC(c2ccccc2)=C/C1=C/N1CCOCC1 | 63* | 17* | 8% | 13% | -10%
Cc1ccc2c(c1)N=C(c1ccc(F)cc1)CO2 | 111* | 41* | 4% | ? | -3%
Cc1ccc(C(=O)Nc2cccc(C(=O)NCc3ccccc3)c2)o1 | 21 | -2 | ? | -18% | -8%
c1ccc(CSc2ccc(-c3ccccn3)nn2)nc1 | 98* | 48* | ? | ? | -20%
Cc1cc(=O)oc2cc(O[C@@H]3O[C@H](CO)[C@H](O)[C@H](O)[C@H]3O)ccc12 | 6 | -8 | -22% | 26% | -1%
Cc1ccc(C2CC(c3ccco3)=NN2S(C)(=O)=O)cc1 (stereo not given) | 40* | 28* | ? | -3% | 3%
CC(C)(C)NC(=O)C(=O)N/N=C/c1cccs1 | 67* | 37* | 7% | ? | 5%
CCSc1ncc(/C=N/Nc2ccc(F)cc2)n1C | 52* | 30* | -30% | -10% | -14%
O=C(Cn1ncc2c([nH]c3ccccc32)c1=O)Nc1ccc(CN2CCCCC2)cc1 | -3 | 10 | nt | nt | -1%
CC(C)(C)NC(=O)C1c2ccccc2OCC(=O)N1CCCN1CCOCC1 (stereo not given) | nt | nt | nt | nt | 9%
Oc1c(C(c2ccccc2Cl)N2CCCC2)sc2nc(-c3ccco3)nn12 (stereo not given) | nt | nt | 7%[46.1 µM] | nt | nt
Cc1onc(-c2c(F)cccc2Cl)c1C(=O)Nc1cc(S(=O)(=O)N2CCCCC2)ccc1O | nt | nt | ? | ? | -1%[11.6 µM]
CSc1ccccc1NC(=O)c1cnccn1 | 22 | 21* | -2% | 6% | 46%
Cc1[nH]c2ccccc2c1CCNC(=O)c1ccc2nccnc2c1 | nt | 15* | ? | 12% | 1%
O=C1/C(=C/c2ccc([N+](=O)[O-])cc2)C=C(c2ccccc2)N1c1ccccc1 | -5 | -3 | 3% | 2% | -11%
COc1ccc(OCc2cc(C(=O)N3CCCCCCC3)no2)c(Cl)c1 | 61* | 40* | 9% | 12% | 6%
CCNC(=O)c1ccc(C23CC4CC(CC(C4)C2)C3)o1 | 30 | 0 | ? | -4%[46.1 µM] | 27%
O=C(O)CC1(CC(=O)NCc2csc(-c3cccs3)n2)CCCCC1 | 10 | -1 | nt | nt | 15%
CCN(CC(=O)Nc1ccccc1OC)CC(=O)Nc1sccc1C#N | 20 | -3 | -8% | 0% | 155%
O=C(N/N=C/c1cccc(O)c1)c1ccc(COc2ccc3c(c2)CCC3)o1 | 57* | 35* | 6% | ? | 3%
CC(=O)Nc1ccccc1-c1nc2ccccc2n(CC(=O)c2ccc(C)c(C)c2)c1=O | nt | nt | -27%[46.1 µM] | -12%[46.1 µM] | nt
COc1ccc(-n2cnc3cc(C(=O)N4CCOCC4)ccc32)cc1 | 45* | 56* | nt | nt | -8%
CCCCCCCOC(=O)c1ccc(OC(=O)c2cccnc2)cc1 | 53 | 16* | -20% | -9% | 0%
Cc1ccc(NS(=O)(=O)c2cc(C(=O)Nc3cccc([N+](=O)[O-])c3)ccc2C)cc1 | 10 | 0 | 18µM* | ? | 6%
SMILES | Shiga toxin inh | Cycloheximide cs | LASV entry inh | Marburg entry inh | AMA1 RON2 block
CCN1CCOC(=O)C1CC(=O)Nc1ccc(Br)cc1 (stereo not given) | nt | nt | 12%[46.1 µM] | 4%[46.1 µM] | nt
CCn1c(NC(=O)C2CCCCC2)nc2ccccc21 | 36* | 26* | -21% | 12% | 100%
O=C(NCc1ccc(F)cc1F)[C@@H]1CCCN1C(=O)[C@@H]1CCCN1 | nt | nt | nt | nt | -25%
COc1ccc([C@@H]2C[C@H]3[C@@H](CN2S(=O)(=O)c2ccccc2)C(=O)C[C@@H](c2ccccc2F)N3S(=O)(=O)c2ccc(C)cc2)cc1 | nt | nt | nt | nt | -2%
CC1CCCN(S(=O)(=O)c2cc(C(=O)NCc3ccccc3Cl)n(C)c2)C1 (stereo not given) | nt | nt | -10%[46.1 µM] | nt | nt
CC(=O)Nc1cccc(OCc2cnc(Cl)s2)c1 | 9 | 14 | nt | nt | -6%
CCCn1c(SCC(=O)Nc2nc(C)c(C(=O)OC)s2)nnc1C(C)C | 15 | -5 | 0% | ? | 0%
Cc1ccc(S/C=C\C(=O)c2ccccc2)cc1 | 79* | 44* | -10% | ? | 59%
COc1ccc(Nc2nc(N3CCN(C)CC3)nc3ccccc23)c(OC)c1 | 2 | 2 | nt | nt | -7%
CN(C)c1ccc(C=Nc2cnn(C)c2C(N)=O)cc1 | 90* | 39* | 0% | 26%[46.1 µM] | -8%
Fc1ccc(-n2nnc(-c3cccnc3Cl)n2)cc1 | 89* | 54* | nt | nt | 34%

Source: PubChem BioAssay
